# In the supplement of paper PMC10338343:
# ± gives the standard deviation. The full ranking holds about 3,000 sequences; the median of “pre-steady-state target cleavage rate” is about 0.0079, and the highest 2% start at about 0.2. The entries come from a sample that favours the highest values as a whole.
# Test system: MILI (PIWIL2) piRISC loaded with piRNA #2 (26 nt)
# Assay: pre-steady-state target cleavage rate (min^-1); MIWI and MILI are mouse PIWI proteins and EfPiwi is from a freshwater sponge; tags in brackets are library labels; higher = faster piRNA-guided slicing of the target
# Conditions: guide: piRNA #2 5'p-UUAGGUAACCCAGUAGAUCCAGAGGA; auxiliary factor: 500 nM mouse GTSF1
# Protocol: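 Cleave-'n-Seq: a library of target RNAs (target site embedded in constant flanks, ACAGCATTCCGCGTTAGTGATATCCG... 5' flank; DNA-blocked outside the site) at 0.1 nM was incubated with 1 nM active mouse MILI or MIWI piRISC (synthetic 5'-monophosphorylated piRNA guide) with or without 500 nM mouse GTSF1 at 33 °C for 1 min to 16 h. Uncleaved targets were sequenced and normalised to non-target controls, and the pooled three trials were fitted to a burst-and-steady-state model to give the pre-steady-state cleavage rate (min^-1; k3 is constrained to at most 1e-4). Sequence is the target site only; target names encode pairing extent (gX:gY) and contiguous / 1-mismatch / 2-mismatch / bulge geometry. Fits with R² ≤ 0 are excluded.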
row,Sequence,pre-steady-state target cleavage rate
1,CUUAUCCUCUGGUAGUACUGGGUUACCUAA,0.103 ± 0.035
2,CUUAUCCUCAGCAUCUACUGGGUUACCUAA,0.271 ± 0.06
3,CUUAAGGUCUGGGUCUACUGGGUUACCUAA,0.0913 ± 0.015
4,CUUAAGCUCUGGAUCUACUGGGUUACGUAA,0.0464 ± 0.011
5,CUUAUGCUCUGGAUCUACUGGGUAACCUAA,0.0539 ± 0.012
6,CUUAAGCACUGGAUCUACUGGGUUACCUAA,0.113 ± 0.02
7,CUUAAGCUCUGGAUCUAGUGGGUUACCUAA,0.0282 ± 0.0073
8,CUUAACCUCUGGAUCUACUGGGUUAGCCUAA,0.15 ± 0.035
9,CUUAACCUCUGGAACUACUGGGUUUCCUAA,0.311 ± 0.14
10,CUUAUCCUCUGGAUCUACUGGGUAUCCUAA,0.0336 ± 0.014
11,CUUAAGGUCUGGAUCUACUGGGUUACCUUAA,0.0607 ± 0.015
12,CUUAUACUCUGGAUCUACUGGGUUACCUAA,0.0651 ± 0.014
13,CUUAUCCUCUGGAACUACUGGGUUUCCUAA,1.1 ± 0.56
14,CUUAUCCUCUGGAUCCUACUGGGUUACCUAA,0.0665 ± 0.018
15,CUUAUCCUCUGCAUCUACUGGGUUUCCUAA,0.165 ± 0.071
16,CUUAACCUCUGGAUCUACUGGGAUACCUUA,0.0634 ± 0.023
17,CUUAACCUCUGGUAGUACUGGGUUACCUAA,0.078 ± 0.025
18,CUUAUCCUCUGGAUCUACUGGGUGACCUAA,0.0696 ± 0.014
19,CUUAUCCUCUGGAUCUACUGGGAUAGCUAA,0.0182 ± 0.0088
20,CUUAAGCUCUGGAUGUAGUGGGUUACCUAA,0.061 ± 0.011
21,CUUAACCUCUGGUCUACUGGGUUACCUAA,0.333 ± 0.11
22,CUUAACCUCUGCAUCUACUGGGUUACCAAA,0.173 ± 0.055
23,CUUAUCCUCUGGAUCUACUGGGUUACCUGA,0.838 ± 0.37
24,CUUAUCCUCUGAAUCUACUGGGUUACCUAA,0.109 ± 0.023
25,CUUAAGGAGAGGAUCUACAGGGUUACCUUA,0.0102 ± 0.0051

row,Sequence,pre-steady-state target cleavage rate
1,CUUAAGGACUCGAUCUACUGGGUUACCUAA,0.0128 ± 0.0065
2,CUUAAGGAGACCUUCUACUGGGGUACCUAA,< 0.0001
3,CUUAACCUCUGGGUCUACUGGGUUACCUAA,0.169 ± 0.029
4,CUUAUCCUCUGGUUCUACUGGGUUACCUUA,1.12 ± 0.39
5,CUUAACCUCUGGAUCUUCUGGGUUACCUAA,0.0795 ± 0.017
6,CUUAUCCUCUGCAUCUACUGCGUUACCUAA,0.0198 ± 0.0066
7,CUUAAGCUCUGCAUCUACUGGGUUUCCUAA,0.0656 ± 0.022
8,CUUAAGGACUGGAUCUACUGGGUUACCUAA [g2:g22:cont:t1A],0.0428 ± 0.02
9,CUUAUCCUCUGGAUGUACUGGGUUACGUAA,0.0286 ± 0.0078
10,CUUAUCCUCUGGAUGUACAGGGUUACCUAA,0.135 ± 0.011
11,CUUAUCCUCUGGAUCUGCUGGGUUACCUAA,0.0654 ± 0.015
12,CUUAACCUCUGGAUCUACUGGGUUACCUAA [g2:g25:cont:t1A],0.101 ± 0.02
13,CUUAAGGAGUGGAUCUAGUGGGUUACCUAA,0.0231 ± 0.0069
14,CUUAACCUCUGGACUCUACUGGGUUACCUAA,0.0674 ± 0.018
15,CUUAAGCUCUGGAUCUACUGGGUUAACUAA,0.095 ± 0.017
16,CUUAACCUCUGGAGUCUACUGGGUUACCUAA,0.135 ± 0.031
17,CUUAAGGUCUGGAUCUACUGGGUUACCUGAA,0.0831 ± 0.035
18,CUUAAGCUCUGGAUGUACUGGGUUUCCUAA,0.0435 ± 0.021
19,CUUAAGGUCUGGAUCUACUGGGUUACCUAU [g2:g23:cont:t1U],0.101 ± 0.014
20,CUUAACCUCUGUAUCUACUGGGUUACCUAA,0.071 ± 0.013
21,CUUAAGCUGACGAUCUACUGGGUUACCUAA,0.0365 ± 0.015
22,CUUAUCCUCUGCGAUCUACUGGGUUACCUAA,0.0876 ± 0.015
23,CUUAACCUCUGGUACUACUGGGUUACCUAA,0.256 ± 0.074
24,CUUAAGGUCAGGAUCUACUGGGUUACCUUA,0.0166 ± 0.0094
25,CUUAUCCUCUGGUUCUAGUGGGUUACCUAA,0.134 ± 0.028

row,Sequence,pre-steady-state target cleavage rate
1,CUUAAGGUCAGGUUCUACUGGGUUACCUAA,0.0166 ± 0.0093
2,CUUAAGCUGCUGGAUCUACUGGGUUACCUAA,0.0417 ± 0.015
3,CUUAUCGUCAGGAUCUACUGGGUUACCUAA,0.03 ± 0.012
4,CUUAACCUCUGGGAUCUACUGGGUUACCUAA,0.168 ± 0.03
5,CUUAUCCUCUGGAUCUAUUGGGUUACCUAA,0.139 ± 0.036
6,CUUAAGCUCUGGUUCUACUGGGUUACCUUA,0.126 ± 0.036
7,CUUAACCUCUGGAGCUACUGGGUUACCUAA,0.226 ± 0.049
8,CUUAACCACUGGUUCUACUGGGUUACCUAA,0.112 ± 0.019
9,CUUAACCUCUGGAUCUACUGGGUUUACCUAA,0.0817 ± 0.019
10,CUUAUCCUCUGGAUCAACAGGGUUACCUAA,0.0724 ± 0.01
11,CUUAAGGACUGGAUCUACUGGGUUACCUUAA,0.0243 ± 0.014
12,CUUAUCCUCUGGAUCUACUGGGUUACCUGAA,0.384 ± 0.17
13,CUUAUCCUCUGGUUCUACUGGGUUACCAAA,0.453 ± 0.15
14,CUUAUCCUCUAGAUCUACUGGGUUACCUAA,0.224 ± 0.034
15,CUUAACCUCUGGAUCUACUGGGUUUCCUUA,0.225 ± 0.066
16,CUUAUCCUCUGGAUCACUGGGUUACCUAA,0.0129 ± 0.0061
17,CUUAUCCUCUGGUUCUACUGGGUUACGUAA,0.634 ± 0.25
18,CUUAUCCUCUGGAUCUACUGGGUUCCUAA,0.239 ± 0.11
19,CUUAUCCUGCUGGAUCUACUGGGUUACCUAA,0.0776 ± 0.018
20,CUUAACCUCUGGUUCUACUGGGUUACCUAA,0.141 ± 0.031
21,CUUAACCUCUGCAUCUACAGGGUUACCUAA,0.0773 ± 0.014
22,CUUAUCCUCUGGAUCUCUGGGUUACCUAA,0.0227 ± 0.01
23,CUUAAGGUCUGGAACUUCUGGGUUACCUAA,0.0253 ± 0.015
24,CUUAACCUCUGGAUCUCCUGGGUUACCUAA,0.213 ± 0.084
